Test results from PubChem BioAssay.
Records with an inconclusive call do not appear. Active and inactive are the calls of the source.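 How the source made its calls, unless noted: active means percent response above a set limit, the screen-wide mean plus 3 SD (cut at about 130% in these data); inactive means the rest.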

Experiments:
[1] = yeast TOR pathway RPL19A-GFP modulators, primary screen, cell-based, S. cerevisiae, multiplex flow cytometry (AID 1862; in the data active means percent of DMSO control GFP below about 86%;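 further: lower values mimic rapamycin by blocking the RPL19A rise seen in DMSO cells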); details: S. cerevisiae RPL19A-GFP strain, flow cytometry fluorescence, 3 h; at 10 µM; stronger effect = lower value
[2] = modulators of MEP2-GFP levels in yeast, primary screen, S. cerevisiae, multiplex flow cytometry (AID 1867;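 active means GFP response, as percent of the DMSO control, above the screen-wide mean plus 3 SD, about 139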;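 further: median GFP channel fluorescence of barcode-gated MEP2-GFP cells measured by flow cytometry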); details: S. cerevisiae MEP2-GFP strain, 3 h, at 10 µM, stronger effect = higher value, 100% means same as DMSO wells
[3] = modulators of CIT2-GFP expression in yeast, primary screen, S. cerevisiae, GFP fusion, multiplex flow cytometry (AID 1870); details: 3 h, at 10 µM, stronger effect = higher value;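 further: barcoded CIT2-GFP strain pooled with four other GFP strains with rapamycin as positive control; median GFP fluorescence per well over plate mean of DMSO wells so 100% = DMSO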
[4] = modulators of LAP4-GFP expression in yeast, primary screen, S. cerevisiae, multiplex flow cytometry (AID 1873;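 active means GFP signal, as percent of the solvent control, above the screen mean plus 3 SD, about 149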); details: 3 h, at 10 µM, stronger effect = higher value
[5] = modulators of AGP1-GFP expression in yeast TOR pathway, primary screen, cell-based, multiplex flow cytometry, S. cerevisiae (AID 1887;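 active means GFP signal above the screen-wide mean plus 3 SD, that is over about 124.5% of the solvent control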;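 further: AGP1-GFP fusion strain of S. cerevisiae within a five-strain barcoded multiplex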); details: 3 h, at 10 µM, stronger effect = higher value
[6] = inhibitors of CD8+ T cell-vesicle binding, pilot screen, LFA-1/ICAM-1 modulator project, MLPCN validation set, flow cytometry (AID 2523;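 active means response below a set limit, under 55% cells CD8-positive and vesicle-bound, and CD8 cells' 90th-percentile brightness under 279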;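 on vesicle binding response: mean PE anti-B7-1 fluorescence of CD8+ cells relative to row control; 100% = QL9-loaded vesicles with DMSO vehicle in the same plate row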); details: 2C mouse CD8+ T cells, at 7 µM, stronger effect = lower value; double positive events: measured here: CD8+/vesicle+ event percentage
[7] = molecular target: Integrin beta-1 (Homo sapiens) + Integrin alpha-4 (Homo sapiens) (UniProt P13612+P05556); assay: inhibition of HUTS-21 binding to VLA-4, pilot screen, VLA-4 allosteric modulator project, U937 cells, HUTS-21 mAb, flow cytometry, validation set (AID 2674;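 active means inhibition above 50%, about 3 SD of the validation set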;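 further: antibody binding induced by the VLA-4 ligand LDV present at three times its Kd; 0% = LDV ligand with antibody and no compound and 100% = antibody without LDV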); details: HUTS-21 LIBS mAb binding, at 6.7 µM, stronger effect = higher value, binding induced by LDV ligand
Integrin beta-1 (Homo sapiens) + Integrin alpha-4 (Homo sapiens), sequence (P05556 whole entry, looked up): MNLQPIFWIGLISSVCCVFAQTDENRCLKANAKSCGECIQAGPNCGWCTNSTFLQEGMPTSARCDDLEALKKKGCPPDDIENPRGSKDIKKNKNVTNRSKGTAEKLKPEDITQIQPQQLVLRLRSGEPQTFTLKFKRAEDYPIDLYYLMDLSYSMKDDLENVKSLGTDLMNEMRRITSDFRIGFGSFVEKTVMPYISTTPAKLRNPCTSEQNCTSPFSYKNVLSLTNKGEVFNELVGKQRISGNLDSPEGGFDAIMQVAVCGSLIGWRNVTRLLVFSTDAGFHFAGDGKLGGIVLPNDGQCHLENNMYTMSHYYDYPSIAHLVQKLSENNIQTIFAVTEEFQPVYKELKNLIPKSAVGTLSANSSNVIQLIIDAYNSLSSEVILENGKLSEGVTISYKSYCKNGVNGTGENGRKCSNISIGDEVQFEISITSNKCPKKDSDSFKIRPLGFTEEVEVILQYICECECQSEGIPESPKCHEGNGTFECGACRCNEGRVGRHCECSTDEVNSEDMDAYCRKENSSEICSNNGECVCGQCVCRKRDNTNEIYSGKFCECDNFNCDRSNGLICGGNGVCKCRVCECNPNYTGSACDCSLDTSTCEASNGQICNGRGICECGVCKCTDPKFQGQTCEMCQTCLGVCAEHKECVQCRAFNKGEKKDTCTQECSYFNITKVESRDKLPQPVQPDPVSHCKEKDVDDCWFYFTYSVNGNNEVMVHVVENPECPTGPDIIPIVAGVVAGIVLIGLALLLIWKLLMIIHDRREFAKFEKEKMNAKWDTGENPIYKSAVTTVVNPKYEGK
Integrin beta-1 (Homo sapiens) + Integrin alpha-4 (Homo sapiens), sequence (P13612 whole entry, looked up): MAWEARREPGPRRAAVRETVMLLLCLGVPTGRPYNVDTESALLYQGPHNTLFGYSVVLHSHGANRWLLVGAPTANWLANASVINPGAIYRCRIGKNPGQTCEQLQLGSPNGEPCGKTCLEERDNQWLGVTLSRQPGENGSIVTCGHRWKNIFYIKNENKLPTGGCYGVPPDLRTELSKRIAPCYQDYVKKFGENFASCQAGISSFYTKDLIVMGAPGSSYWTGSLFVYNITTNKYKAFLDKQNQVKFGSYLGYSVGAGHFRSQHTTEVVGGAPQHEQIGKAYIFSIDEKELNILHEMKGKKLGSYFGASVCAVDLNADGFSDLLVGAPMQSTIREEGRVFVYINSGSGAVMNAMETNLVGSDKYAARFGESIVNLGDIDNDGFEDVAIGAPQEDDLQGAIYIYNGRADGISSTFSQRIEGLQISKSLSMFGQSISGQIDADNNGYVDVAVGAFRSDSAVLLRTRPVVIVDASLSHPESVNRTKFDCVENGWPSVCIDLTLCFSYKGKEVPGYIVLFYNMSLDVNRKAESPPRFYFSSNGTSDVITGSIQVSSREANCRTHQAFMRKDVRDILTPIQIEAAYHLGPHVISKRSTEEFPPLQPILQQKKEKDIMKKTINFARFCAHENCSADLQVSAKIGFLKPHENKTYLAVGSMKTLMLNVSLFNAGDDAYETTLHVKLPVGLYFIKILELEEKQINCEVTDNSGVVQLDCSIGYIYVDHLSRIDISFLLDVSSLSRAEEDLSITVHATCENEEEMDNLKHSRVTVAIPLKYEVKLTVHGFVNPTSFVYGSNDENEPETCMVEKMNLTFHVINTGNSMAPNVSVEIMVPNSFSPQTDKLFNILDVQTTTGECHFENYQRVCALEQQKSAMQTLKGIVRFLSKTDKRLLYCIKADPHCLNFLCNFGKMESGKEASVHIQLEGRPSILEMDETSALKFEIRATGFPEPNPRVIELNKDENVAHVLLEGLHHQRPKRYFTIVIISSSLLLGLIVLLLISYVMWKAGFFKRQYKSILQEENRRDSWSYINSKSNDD

[8] = superoxide lowering in aged yeast cells, pilot screen, validation compound set (AID 2706;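 active means superoxide response below 65% of plate, a cut near 3 SD across the whole screen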;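 further: yeast exposed to compound for one week at 30 degrees C before staining; 100% = mean of all compound wells on the same plate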); details: S. cerevisiae aging, superoxide DHE fluorescence; at 10 µM; stronger effect = lower value
[9] = molecular target: Beta-adrenergic receptor kinase 1 (Homo sapiens) (UniProt P25098); assay: GRK2 binders displacing RNA aptamer, biochemical, validation, human GRK2, bead flow cytometry (AID 488806;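 active means aptamer binding inhibition above 30%, about 3 SD of noise from non-fluorescent compounds; inactive means inhibition at or below 30%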); details: bead-bound GRK2, FAM-aptamer displacement, at 10 µM, stronger effect = higher value
Beta-adrenergic receptor kinase 1 (Homo sapiens), sequence (P25098 whole entry, looked up): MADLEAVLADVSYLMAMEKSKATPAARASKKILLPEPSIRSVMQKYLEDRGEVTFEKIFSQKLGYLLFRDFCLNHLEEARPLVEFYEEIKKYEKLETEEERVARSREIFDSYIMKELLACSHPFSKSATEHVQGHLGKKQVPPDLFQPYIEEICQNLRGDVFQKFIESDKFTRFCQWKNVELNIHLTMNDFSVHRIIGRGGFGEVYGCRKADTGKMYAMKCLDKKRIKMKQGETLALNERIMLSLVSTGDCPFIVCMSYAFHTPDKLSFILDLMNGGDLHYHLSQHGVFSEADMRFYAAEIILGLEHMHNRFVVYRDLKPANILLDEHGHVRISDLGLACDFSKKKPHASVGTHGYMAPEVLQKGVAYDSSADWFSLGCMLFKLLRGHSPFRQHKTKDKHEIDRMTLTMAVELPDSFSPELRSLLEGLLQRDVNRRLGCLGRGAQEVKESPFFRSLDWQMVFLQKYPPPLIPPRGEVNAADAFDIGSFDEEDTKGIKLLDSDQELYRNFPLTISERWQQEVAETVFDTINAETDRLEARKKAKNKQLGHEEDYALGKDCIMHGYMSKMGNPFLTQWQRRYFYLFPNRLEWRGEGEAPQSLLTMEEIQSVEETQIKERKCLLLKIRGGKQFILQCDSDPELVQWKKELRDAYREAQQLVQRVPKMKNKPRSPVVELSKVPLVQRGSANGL

[10] = molecular target: Beta-2 adrenergic receptor (Homo sapiens) (UniProt P07550); assay: beta2AR agonists driving receptor internalization, pilot screen, cell-based, FAP fluorogen, flow cytometry, validation set (AID 504459;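 active means percent response above 42, roughly 3 SD of non-fluorescent test compounds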;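 further: agonist-driven loss of surface beta2AR via internalization measured by FAP dye flow cytometry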); details: Am2.2-beta2AR cells, FAP surface receptor flow cytometry; at 10 µM; stronger effect = higher value
Beta-2 adrenergic receptor (Homo sapiens), sequence (P07550 whole entry, looked up): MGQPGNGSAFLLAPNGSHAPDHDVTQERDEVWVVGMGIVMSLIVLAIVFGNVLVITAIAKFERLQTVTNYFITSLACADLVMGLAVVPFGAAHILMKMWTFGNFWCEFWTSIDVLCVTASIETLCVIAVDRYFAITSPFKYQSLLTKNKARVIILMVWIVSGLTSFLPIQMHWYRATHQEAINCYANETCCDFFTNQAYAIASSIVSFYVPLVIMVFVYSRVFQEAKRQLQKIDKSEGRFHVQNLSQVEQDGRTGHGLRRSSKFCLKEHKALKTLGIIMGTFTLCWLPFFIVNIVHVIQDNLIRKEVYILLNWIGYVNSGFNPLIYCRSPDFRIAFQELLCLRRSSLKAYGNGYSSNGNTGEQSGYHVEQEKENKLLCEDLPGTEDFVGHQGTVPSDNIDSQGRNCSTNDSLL

[11] = molecular target: AP-2 complex subunit beta (Homo sapiens) (UniProt P63010); assay: inhibitors of arrestin peptide binding to AP2, pilot screen, biochemical, validation set, GST-AP2 beads, flow cytometry (AID 504541;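 active means inhibition above 54%, about 3 SD of non-fluorescent compounds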;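 further: AP2 carries R879A mutation and is captured from E. coli lysate; bead-bound FITC arrestin peptide fluorescence measuring arrestin peptide binding to AP2; 0% = DMSO wells and 100% = excess unlabeled arrestin peptide control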); details: FITC arrestin peptide, at 10 µM, stronger effect = higher value, AP2 beta2 appendage fragment, R879A mutant
AP-2 complex subunit beta (Homo sapiens), sequence (P63010 whole entry, looked up, the tested form may be a part, one chain of several): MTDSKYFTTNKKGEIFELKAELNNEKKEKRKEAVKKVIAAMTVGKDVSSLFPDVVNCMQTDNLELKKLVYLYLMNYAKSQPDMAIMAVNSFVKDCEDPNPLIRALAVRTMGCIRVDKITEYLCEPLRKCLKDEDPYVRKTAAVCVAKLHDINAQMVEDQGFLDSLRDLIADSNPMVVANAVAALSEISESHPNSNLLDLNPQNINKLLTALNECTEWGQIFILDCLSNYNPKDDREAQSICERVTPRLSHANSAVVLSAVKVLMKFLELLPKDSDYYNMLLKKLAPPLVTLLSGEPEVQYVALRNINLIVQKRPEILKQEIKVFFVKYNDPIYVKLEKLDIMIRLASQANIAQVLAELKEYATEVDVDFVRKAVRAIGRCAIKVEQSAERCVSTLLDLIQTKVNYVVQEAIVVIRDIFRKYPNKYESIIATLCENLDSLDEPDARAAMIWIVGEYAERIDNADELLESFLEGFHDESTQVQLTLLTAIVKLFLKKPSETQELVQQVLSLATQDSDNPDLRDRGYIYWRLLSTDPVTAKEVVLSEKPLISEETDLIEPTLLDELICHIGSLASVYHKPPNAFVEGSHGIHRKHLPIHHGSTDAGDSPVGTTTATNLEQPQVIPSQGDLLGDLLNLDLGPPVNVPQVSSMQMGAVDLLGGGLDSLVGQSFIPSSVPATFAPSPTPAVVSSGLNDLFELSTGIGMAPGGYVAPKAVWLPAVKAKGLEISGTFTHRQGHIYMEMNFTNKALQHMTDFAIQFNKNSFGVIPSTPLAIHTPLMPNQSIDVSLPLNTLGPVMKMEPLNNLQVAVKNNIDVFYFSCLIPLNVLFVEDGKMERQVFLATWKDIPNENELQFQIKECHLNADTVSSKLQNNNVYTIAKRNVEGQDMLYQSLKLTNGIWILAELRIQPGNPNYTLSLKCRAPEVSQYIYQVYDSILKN

[12] = yeast V-ATPase proton transport modulators, S. cerevisiae, pHLuorin, HTS validation (AID 504600; in the data active means response above about 15%;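 further: plate controls were DMSO for no effect and reference compound for full effect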); details: S. cerevisiae pHLuorin cytosolic pH, at 10 µM, stronger effect = higher value
[13] = test system: anti-desmoglein-3 scFv antibody binding to human DSG3; assay: inhibitors of anti-DSG3 scFv binding to DSG3, pilot screen, biochemical, validation compound set, bead-based, flow cytometry (AID 588368;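 active means binding below the plate cutoff, the plate median minus 3 SD, with a reading above zero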;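 further: signal is the median channel fluorescence of bead-bound GFP antibody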); details: Protein G beads, DSG3-Fc, scFv-GFP binding, at 10 µM, stronger effect = lower value
[14] = inhibitors of fungal efflux pumps CDR1, CDR2, MDR1, pilot screen, validation compound set, multiplex, phenotypic (AID 588506;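 active means efflux inhibition above 0.42, the validation set average plus 4 SD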;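 further: Nile Red retained in cells so higher fluorescence means more efflux inhibition; 0 = negative control wells and 1 = enniatin B 25 µM full block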); details: S. cerevisiae pump-expressing triplex, Nile Red efflux flow cytometry; at 10 µM; stronger effect = higher value; the pumps come from Candida albicans
[15] = molecular target: ATP-binding cassette sub-family B member 6 (Homo sapiens) (UniProt Q9NP58); assay: ABCB6 transporter inhibitors, pilot screen, K562-ABCB6 cells, flow cytometry, validation set (AID 588550;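 active means inhibition above the screen-wide mean plus 3 SD, about 51%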;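 further: 0% = DMSO wells and 100% = benzethonium chloride 70 µM positive control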); details: K562-ABCB6 porphyrin accumulation, 1 h, at 10 µM, stronger effect = higher value
ATP-binding cassette sub-family B member 6 (Homo sapiens), sequence (Q9NP58 whole entry, looked up): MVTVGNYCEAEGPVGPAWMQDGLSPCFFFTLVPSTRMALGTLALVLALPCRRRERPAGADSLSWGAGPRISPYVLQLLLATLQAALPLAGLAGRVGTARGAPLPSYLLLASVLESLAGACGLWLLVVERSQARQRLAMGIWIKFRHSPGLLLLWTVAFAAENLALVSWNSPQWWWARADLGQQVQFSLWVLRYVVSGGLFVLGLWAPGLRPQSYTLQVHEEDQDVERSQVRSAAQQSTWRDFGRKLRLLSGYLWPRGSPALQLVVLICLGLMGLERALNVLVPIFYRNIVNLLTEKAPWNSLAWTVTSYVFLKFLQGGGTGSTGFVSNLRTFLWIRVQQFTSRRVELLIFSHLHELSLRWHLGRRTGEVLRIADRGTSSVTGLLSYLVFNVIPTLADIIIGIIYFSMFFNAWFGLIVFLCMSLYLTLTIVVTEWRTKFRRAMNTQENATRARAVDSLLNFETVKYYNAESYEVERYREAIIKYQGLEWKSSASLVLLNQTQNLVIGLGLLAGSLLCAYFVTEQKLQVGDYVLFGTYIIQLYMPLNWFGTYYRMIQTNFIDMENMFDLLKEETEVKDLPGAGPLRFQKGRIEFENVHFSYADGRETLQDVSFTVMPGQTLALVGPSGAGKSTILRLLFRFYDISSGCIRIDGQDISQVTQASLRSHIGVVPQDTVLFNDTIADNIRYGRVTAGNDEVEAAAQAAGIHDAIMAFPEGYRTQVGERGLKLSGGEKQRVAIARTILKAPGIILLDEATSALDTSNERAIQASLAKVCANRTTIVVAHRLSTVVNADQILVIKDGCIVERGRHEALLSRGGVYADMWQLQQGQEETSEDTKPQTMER

[16] = promoters of myeloid differentiation in arrested cells, primary screen, cell-based, GFP/MAC1 double positive, flow cytometry, validation set (AID 588685;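 active means differentiation response of at least 50%, scaled between solvent and reference control, from cells with both markers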;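 further: compound exposure lasts four days before antibody staining and flow analysis; 0% = DMSO wells and 100% = 5 µM fulvestrant positive control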); details: ER-HoxA9 marrow cells, stronger effect = higher value, normalized: vehicle 0, fulvestrant 100

| SMILES | percent of DMSO control GFP [1] | GFP response vs DMSO [2] | percent response of DMSO control [3] | GFP response vs DMSO [4] | GFP response, % of DMSO [5] | double positive events [6] [%] | vesicle binding response [6] | inhibition [7] | superoxide response (% of plate) [8] | aptamer binding inhibition [9] | response [10] | inhibition [11] | response [12] | binding (% of control) [13] | efflux inhibition (fraction of control) [14] | inhibition [15] | differentiation response [16] |
| --- | --- | --- | --- | --- | --- | --- | --- | --- | --- | --- | --- | --- | --- | --- | --- | --- | --- |
| CN(C)CCCN1c2ccccc2Sc2ccc(C(F)(F)F)cc21 | 99% (inactive) | 106% (inactive) | 99% (inactive) | 115% (inactive) | 113% (inactive) | 60.5 | 196% (inactive) | 53.4% (active) | 88.6% (inactive) | -7% (inactive) | 26.6% (inactive) | 29.2% (inactive) | -0.19% (inactive) | 101% (inactive) | 0.25 (inactive) | 6% (inactive) | -18.8% (inactive) |
| CC1(CC(=O)Nc2ccccc2)NC(=S)N(c2ccccc2)N1 (stereo not drawn) | 106% (inactive) | 111% (inactive) | 90.1% (inactive) | 134% (inactive) | 104% (inactive) | 49.5 | 9640% (inactive) | -0.43% (inactive) | 109% (inactive) | 5% (inactive) | -7.2% (inactive) | -4.29% (inactive) | -0.03% (inactive) | 99.1% (inactive) | -0.13 (inactive) | 6% (inactive) | -18.4% (inactive) |
| O=C(CN1CC[n+]2c(-c3cccs3)csc21)c1ccc(Br)cc1 | 103% (inactive) | 104% (inactive) | 108% (inactive) | 103% (inactive) | 107% (inactive) | 64 | 142% (inactive) | 1.59% (inactive) | 96.7% (inactive) | 0% (inactive) | 10.7% (inactive) | 14.7% (inactive) | 1.44% (inactive) | 99% (inactive) | -0.085 (inactive) | -9% (inactive) | -7.5% (inactive) |
| CC(C)Oc1ccc(C2CC(=O)N(c3ccc(C(=O)O)cc3)C2=O)cc1 (stereo not drawn) | 98.1% (inactive) | 97.6% (inactive) | 105% (inactive) | 137% (inactive) | 122% (inactive) | 57.7 | 178% (inactive) | 3.14% (inactive) | 135% (inactive) | -4% (inactive) | -19.8% (inactive) | -15% (inactive) | -1.38% (inactive) | 105% (inactive) | -0.04 (inactive) | -1% (inactive) | -9.91% (inactive) |
| COc1ccc2c(c1)C=CC1(O2)N(CCO)c2ccccc2C1(C)C (stereo not drawn) | 98.2% (inactive) | 111% (inactive) | 104% (inactive) | 124% (inactive) | 117% (inactive) | 62.1 | 212% (inactive) | -55.6% (inactive) | 108% (inactive) | 6% (inactive) | 43.9% (active) | 13.6% (inactive) | 7.05% (inactive) | 99.2% (inactive) | 0.04 (inactive) | -25% (inactive) | -1.05% (inactive) |
| C[C@]12CC[C@@H]3c4ccc(O)cc4CC[C@H]3[C@@H]1CC[C@@H]2O | 98.8% (inactive) | 105% (inactive) | 98.2% (inactive) | 132% (inactive) | 98.6% (inactive) | 63 | 186% (inactive) | 5.41% (inactive) | 97.8% (inactive) | 1% (inactive) | -1.92% (inactive) | 21.6% (inactive) | 2.25% (inactive) | 103% (inactive) | 0.68 (active) | 4% (inactive) | 9.54% (inactive) |
| CC1(C)CC(NC(=O)C23CCC(C)(C(=O)C2=O)C3(C)C)CC(C)(C)N1 (stereo not drawn) | 99% (inactive) | 112% (inactive) | 88.2% (inactive) | 116% (inactive) | 99.2% (inactive) | 65.1 | 166% (inactive) | 10.5% (inactive) | 96.1% (inactive) | 3% (inactive) | -4.74% (inactive) | -0.24% (inactive) | 6.45% (inactive) | 99.7% (inactive) | 0.19 (inactive) | 13% (inactive) | 12% (inactive) |
| CC/C(=C(\c1ccc(O)cc1)c1ccc(OCCN(C)C)cc1)c1ccccc1 | 107% (inactive) | 108% (inactive) | 109% (inactive) | 99.1% (inactive) | 114% (inactive) | 62.9 | 157% (inactive) | 15% (inactive) | 97.5% (inactive) | -6% (inactive) | 38.5% (inactive) | 42.2% (inactive) | -1.39% (inactive) | 112% (inactive) | 0.29 (inactive) | 21% (inactive) | -3.11% (inactive) |
| NC(N)=N/N=C/c1ccc(OS(=O)(=O)c2ccccc2)cc1 | 102% (inactive) | 101% (inactive) | 101% (inactive) | 90.4% (inactive) | 102% (inactive) | 61.3 | 141% (inactive) | 17.7% (inactive) | 93.2% (inactive) | -12% (inactive) | 13.2% (inactive) | -0.93% (inactive) | -4.93% (inactive) | 107% (inactive) | -0.03 (inactive) | 11% (inactive) | 4.2% (inactive) |
